Reference: PubChem BioAssay (NCATS)
Results filed as inconclusive are left out. Active and inactive are the calls of the source. Unless noted, the call rests on the fitted dose curve; in most records, active means well fitted cell-killing curve with a large enough effect; inconclusive means small, poorly fitted or top-dose-only effect; inactive means flat fitted curve, though single readings scatter.

Assays:
[1] = Cell Viability - LYMP2-025 (AID 976);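 further: series mostly up to about 92 µM; plate controls were DMSO only for no effect and tetraoctylammonium bromide control for full effect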
Summary of the method: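 Seed 2500 LYMP2-025 cells/well; 5 hr at 37 C; add compound; 24 hr at 37 C; add CellTiter-Glo; 30 min RT; read luminescence. AC50 from Hill-modelled concentration-response.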

[2] = Cell Viability - LYMP2-002 (AID 977);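 further: series mostly up to about 92 µM; plate controls were DMSO only for no effect and 92 µM tetraoctylammonium bromide for full effect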
Summary of the method: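 Luminescent ATP readout (CellTiter-Glo, 30 min room temperature) after 24 h compound exposure at 37 C of a human lymphoblastoid line, 2500 cells/well. AC50 values derived by standard Hill fitting of qHTS concentration-response data.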

[3] = Cell Viability - LYMP2-007 (AID 979);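 further: cells exposed to compound for 24 h before reading; 0% = DMSO only and the negative end = 92 µM tetraoctylammonium bromide; nearly all actives have a fitted effect of over 60% in size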
Summary of the method: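 Luminescent ATP signal (CellTiter-Glo) serves as the viability read-out after 24 hr compound treatment of lymphoblastoid cells in complete medium at 37 C. Concentration-response data were fitted to the Hill equation to give AC50 values.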

[4] = Cell Viability - LYMP2-008 (AID 980); further: on the % scale 0 is the no-effect control and ±100 the full control effect; nearly all actives have a fitted effect of over 60% in size
Summary of the method: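 qHTS, human lymphoblastoid line, 2500 cells/well; 5 hr preincubation, 24 hr compound, 37 C. CellTiter-Glo ATP luminescence. AC50 via Hill equation. Tetraoctylammonium bromide positive control.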

[5] = Cell Viability - LYMP2-010 (AID 981); further: on the % scale 0 is the no-effect control and ±100 the full control effect; nearly all actives have a fitted effect of over 55% in size
Summary of the method: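 Luminescent ATP signal (CellTiter-Glo) served as the viability read-out. Cells of the human lymphoblastoid line were treated with compound over a concentration range for 24 hours at 37 C, and AC50 values came from Hill-equation modeling.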

[6] = Cell Viability - LYMP2-012 (AID 982);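 further: cellular ATP by luciferase luminescence where a drop means cytotoxicity; cells exposed to compound for one day before reading; 0% = DMSO only and full loss = 92 µM tetraoctylammonium bromide; nearly all actives have a fitted effect of over 55% in size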
[7] = Cell Viability - LYMP2-014 (AID 983);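 further: series mostly up to about 92 µM; plate controls were DMSO only for no effect and 92 µM tetraoctylammonium bromide for full effect; nearly all actives have a fitted effect of over 50% in size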
Summary of the method: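 Luminescent ATP signal (CellTiter-Glo, 30 min at room temperature) serves as the viability read-out after 24 hr compound exposure at 37 C. Cells were seeded at 2500 per well and settled 5 hr beforehand.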

[8] = Cell Viability - LYMP2-016 (AID 984); further: on the % scale 0 is the no-effect control and ±100 the full control effect; nearly all actives have a fitted effect of over 55% in size
Summary of the method: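 Acute toxicity in a Coriell human lymphoblastoid line is scored as loss of intracellular ATP over 24 h of treatment in complete medium. CellTiter-Glo signal is fitted across concentrations with the Hill equation to give AC50.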

[9] = Cell Viability - LYMP2-018 (AID 985);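 further: plate controls were DMSO only for no effect and tetraoctylammonium bromide at 92 µM for full effect; nearly all actives have a fitted effect of over 50% in size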
Summary of the method: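 Luminescent ATP signal (CellTiter-Glo, read after 30 min at room temperature) reports viable cells after 24 hr compound treatment at 37 C. Concentration-response data were fitted to the standard Hill equation for AC50.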

[10] = Cell Viability - LYMP2-020 (AID 986);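 further: series mostly up to about 92 µM; plate controls were DMSO only for no effect and tetraoctylammonium bromide at 92 µM for full effect; nearly all actives have a fitted effect of over 55% in size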
Summary of the method: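 Luminescent ATP signal (CellTiter-Glo, 30 min at room temperature) is the read-out after 24 h compound treatment of lymphoblastoid cells at 37 C. AC50 values come from Hill-equation fits across concentrations.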

[11] = Cell Viability - LYMP2-022 (AID 987)
Summary of the method: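 qHTS: human lymphoblastoid cells 2500/well; 5 hr 37 C; cpd added; 24 hr 37 C; CellTiter-Glo, 30 min RT; luminescence. AC50 via Hill fit; tetraoctylammonium bromide positive ctrl.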

[12] = Cell Viability - LYMP2-024 (AID 988);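 further: plate controls were DMSO only for no effect and 92 µM tetraoctylammonium bromide for full effect; nearly all actives have a fitted effect of over 60% in size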
Summary of the method: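 Steps: seed 2500 cells/well, 5 hr 37 C; add compound, 24 hr 37 C; add CellTiter-Glo, 30 min room temperature; read luminescence. AC50 derived by Hill modelling of concentration-dependent ATP loss.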

[13] = Cell Viability - LYMP2-026 (AID 989); further: on the % scale 0 is the no-effect control and ±100 the full control effect; nearly all actives have a fitted effect of over 50% in size
Summary of the method: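 Luminescent ATP signal (CellTiter-Glo, 30 min room temperature) measures viable lymphoblastoid cells after 24 hr compound treatment at 37 C. Decreased ATP reflects acute toxicity; AC50 values come from Hill-equation modeling.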

[14] = Cell Viability - LYMP1-002 - Assay at 24 hr (AID 993); further: on the % scale 0 is the no-effect control and ±100 the full control effect
Summary of the method: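 Cells plated 2500/well, 5 hr 37 C; compounds added, 24 hr 37 C; CellTiter-Glo added, 30 min RT; luminescence read. Tetraoctylammonium bromide positive control. Hill-equation AC50.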

[15] = Cell Viability - LYMP1-002 - Assay at 40 hr (AID 994);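 further: 0% = DMSO only and full inhibition = 92 µM tetraoctylammonium bromide; nearly all actives have a fitted effect of over 60% in size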
Summary of the method: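 Luminescent ATP signal served as the viability readout, with decreases taken as toxicity. Cells were treated with compounds across a concentration range for 40 hours at 37 C, and AC50 values came from standard Hill modeling.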

[16] = qHTS Assay for Identification of Small Molecule Inducers of Hypoxia Response (AID 2120; active means well fitted curve in the direction sought with a large enough effect in the signal ratio, with a control signal flat, not every such curve was filed as active; the % refers to the signal ratio; further: 0% is about no effect)
Summary of the method: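 ME-180 HRE-bla cells plated in Opti-MEM/0.5% dialyzed FBS, rested 4-5 h, then dosed with compound titrations by pin tool. After 17 h at 37 degrees C, CCF4 dye loaded 2.5 h at RT; 460/530 nm ratio gave %Activity and AC50.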

[17] = target: Estrogen receptor (Homo sapiens) (UniProt P03372); assay: qHTS assay for small molecule antagonists of estrogen receptor alpha signaling (AID 588513; active means well fitted curve in the direction sought with a large enough effect in the signal ratio, with a control signal flat, not every such curve was filed as active; the % refers to the signal ratio; further: on the % scale 0 is the no-effect control and ±100 the full control effect)
Summary of the method: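 Cells were plated at 5000/well and incubated 4 h at 37 C. Compounds were added as 1:2 dilution series, duplicates. 17-beta-estradiol (0.5nM final) was added for 18 h before CCF4 detection.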

[18] = target: Estrogen receptor (Homo sapiens) (UniProt P03372); assay: qHTS assay for small molecule agonists of estrogen receptor alpha signaling (AID 588514; calls by dose curve;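 further: 0% = vehicle only and 100% = reference agonist; nearly all actives have a fitted effect of over 70% in size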)
Summary of the method: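 Cells were plated at 5000/well, incubated 4 hrs at 37 C, dosed with compound titration series, incubated 18 hrs at 37 C, loaded with CCF4 dye for 2 hrs at RT, then fluorescence was read.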

[19] = Cell Viability - LYMP2-006 (AID 978)
Summary of the method: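 Concentration-dependent loss of intracellular ATP in a human lymphoblastoid line after 24 hr treatment at 37 C was measured by CellTiter-Glo luminescence, with AC50 values obtained from standard Hill-equation modelling.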

[20] = target: Androgen receptor (Homo sapiens) (UniProt P10275); assay: qHTS assay for small molecule agonists of androgen receptor signaling (AID 588515; active means well fitted curve in the direction sought with a large enough effect in the signal ratio, with a control signal flat; the % refers to the signal ratio; further: on the % scale 0 is the no-effect control and ±100 the full control effect); settings: AR-UAS-bla HEK293, beta-lactamase ratio, agonist 16 h; active compounds read high
Summary of the method: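 EC50 and efficacy came from Hill fits of titrations (up to 92 uM) normalized to 30 nM R1881 as 100% and DMSO as 0%. Compound exposure was 16 h at 37 C on AR-UAS-bla HEK293 cells, with a 405/460/530 nm CCF4 fluorescence read.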

Sequence of Estrogen receptor (Homo sapiens) (P03372 whole entry, looked up): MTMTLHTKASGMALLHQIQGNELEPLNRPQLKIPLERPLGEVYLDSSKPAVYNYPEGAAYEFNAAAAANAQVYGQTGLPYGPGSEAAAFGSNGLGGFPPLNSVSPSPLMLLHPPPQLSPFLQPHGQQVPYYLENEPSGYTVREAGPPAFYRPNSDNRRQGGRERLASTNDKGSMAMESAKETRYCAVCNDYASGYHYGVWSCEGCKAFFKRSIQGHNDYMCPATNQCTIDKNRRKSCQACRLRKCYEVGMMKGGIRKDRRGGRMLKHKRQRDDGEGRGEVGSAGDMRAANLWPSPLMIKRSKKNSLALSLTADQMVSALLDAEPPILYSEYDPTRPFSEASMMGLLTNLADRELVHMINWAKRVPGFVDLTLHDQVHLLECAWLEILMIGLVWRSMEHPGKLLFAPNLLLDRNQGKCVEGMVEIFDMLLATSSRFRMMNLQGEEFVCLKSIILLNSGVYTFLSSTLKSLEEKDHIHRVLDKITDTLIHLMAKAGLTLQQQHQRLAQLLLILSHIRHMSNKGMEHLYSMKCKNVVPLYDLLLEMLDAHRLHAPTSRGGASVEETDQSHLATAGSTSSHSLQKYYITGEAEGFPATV
Sequence of Androgen receptor (Homo sapiens) (P10275 whole entry, looked up): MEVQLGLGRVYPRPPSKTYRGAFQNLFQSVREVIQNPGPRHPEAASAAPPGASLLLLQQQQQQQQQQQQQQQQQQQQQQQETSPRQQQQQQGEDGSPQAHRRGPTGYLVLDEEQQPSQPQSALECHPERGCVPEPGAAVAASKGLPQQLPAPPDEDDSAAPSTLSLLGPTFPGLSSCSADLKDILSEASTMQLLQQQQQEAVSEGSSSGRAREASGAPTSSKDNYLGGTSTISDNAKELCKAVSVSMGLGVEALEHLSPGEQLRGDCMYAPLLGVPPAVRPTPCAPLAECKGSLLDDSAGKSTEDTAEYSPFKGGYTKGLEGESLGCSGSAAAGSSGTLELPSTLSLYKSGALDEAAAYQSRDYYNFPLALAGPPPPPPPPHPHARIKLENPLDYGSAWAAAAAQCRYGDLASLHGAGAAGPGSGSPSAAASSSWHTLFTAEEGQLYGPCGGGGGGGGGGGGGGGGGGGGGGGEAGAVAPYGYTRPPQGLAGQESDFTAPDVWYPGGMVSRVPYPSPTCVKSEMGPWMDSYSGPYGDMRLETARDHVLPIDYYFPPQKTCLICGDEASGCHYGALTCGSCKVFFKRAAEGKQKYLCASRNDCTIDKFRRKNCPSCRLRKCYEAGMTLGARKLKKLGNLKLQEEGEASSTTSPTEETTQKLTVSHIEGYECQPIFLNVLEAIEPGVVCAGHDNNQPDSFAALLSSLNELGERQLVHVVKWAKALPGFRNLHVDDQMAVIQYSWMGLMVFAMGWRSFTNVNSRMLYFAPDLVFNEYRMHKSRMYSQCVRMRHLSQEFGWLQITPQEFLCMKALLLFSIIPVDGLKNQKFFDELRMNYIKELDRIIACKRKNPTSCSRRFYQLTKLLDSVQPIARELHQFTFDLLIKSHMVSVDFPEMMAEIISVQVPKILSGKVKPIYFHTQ

CCOCC(=O)O
inactive: Potency [1] | Potency [2] | Potency [3] | Potency [4] | Potency [5] | Potency [6] | Potency [7] | Potency [8] | Potency [9] | Potency [10] | Potency [11] | Potency [12] | outcome [13] | Potency [14] | Potency [15] | outcome [16] | outcome [17] | Potency [18]

CO[Si](CCCNCCC[Si](OC)(OC)OC)(OC)OC
inactive: Potency [1] | Potency [2] | Potency [4] | Potency [5] | Potency [6] | Potency [7] | Potency [8] | Potency [10] | Potency [11] | Potency [12] | outcome [13] | Potency [14] | Potency [15] | outcome [16] | outcome [17] | Potency [18]

CCOC(C)(C)C
inactive: Potency [1] | Potency [2] | Potency [3] | Potency [4] | Potency [5] | Potency [6] | Potency [7] | Potency [8] | Potency [9] | Potency [10] | Potency [11] | Potency [12] | outcome [13] | Potency [14] | Potency [15] | outcome [16] | outcome [17]

O=[N+]([O-])c1ccc(CCO)cc1
inactive: Potency [1] | Potency [3] | Potency [14] | Potency [15] | outcome [16] | outcome [17] | Potency [18]

CC(C)N(C)C
inactive: Potency [1] | Potency [2] | Potency [19] | Potency [4] | Potency [5] | Potency [6] | Potency [7] | Potency [8] | Potency [10] | Potency [11] | Potency [12] | outcome [13] | Potency [14] | Potency [15] | outcome [16] | outcome [17] | Potency [18]

Clc1ccc(Cl)c(Cl)c1Cl
inactive: Potency [1] | Potency [2] | Potency [19] | Potency [3] | Potency [4] | Potency [5] | Potency [6] | Potency [7] | Potency [8] | Potency [9] | Potency [10] | Potency [11] | Potency [12] | outcome [13] | Potency [14] | Potency [15] | outcome [16]

CC(C=O)Cc1ccc(C(C)(C)C)cc1 (stereo not given)
inactive: Potency [1] | Potency [2] | Potency [19] | Potency [3] | Potency [4] | Potency [5] | Potency [6] | Potency [7] | Potency [9] | Potency [10] | Potency [11] | Potency [12] | outcome [13] | Potency [14] | Potency [15] | outcome [16] | activation [20] 8.05%

COC(=O)CCCC(=O)OC
inactive: Potency [1] | Potency [2] | Potency [19] | Potency [3] | Potency [4] | Potency [5] | Potency [6] | Potency [7] | Potency [8] | Potency [9] | Potency [10] | Potency [11] | Potency [12] | outcome [13] | Potency [14] | Potency [15] | outcome [16]

C=C(C)C(=O)OC
inactive: Potency [1] | Potency [2] | Potency [19] | Potency [3] | Potency [4] | Potency [5] | Potency [6] | Potency [7] | Potency [8] | Potency [9] | Potency [10] | Potency [11] | Potency [12] | outcome [13] | Potency [14] | Potency [15] | outcome [16]

O=C(O)CN(CC(=O)O)CC(=O)O
inactive: Potency [1] | Potency [2] | Potency [19] | Potency [3] | Potency [4] | Potency [5] | Potency [6] | Potency [7] | Potency [8] | Potency [9] | Potency [10] | Potency [11] | Potency [12] | outcome [13] | Potency [14] | Potency [15] | outcome [16]

CCOCCO
inactive: Potency [1] | Potency [2] | Potency [19] | Potency [3] | Potency [4] | Potency [5] | Potency [6] | Potency [7] | Potency [8] | Potency [9] | Potency [10] | Potency [11] | Potency [12] | outcome [13] | Potency [14] | Potency [15] | outcome [16]

CCNc1ccccc1
inactive: Potency [1] | Potency [2] | Potency [19] | Potency [3] | Potency [4] | Potency [5] | Potency [6] | Potency [7] | Potency [8] | Potency [9] | Potency [10] | Potency [11] | Potency [12] | outcome [13] | Potency [14] | Potency [15] | outcome [16] | activation [20] 1.96%
